From PubChem BioAssay (NCI)
Several values for one entry are separate records, joined by “and”; a condition that tells them apart may be missing. Equal values may be shown once. Compounds without any hit were thinned out: in the full panel of roughly 79,000, 15% have a hit. Activity calls are given as the source filed them. Cut-off read from the data, not from the text of the source: active = growth inhibition above about 70%; inactive = the rest. Where a SMILES comes first, the peptide text is derived from it. The star is where a group is joined. Boc = CC(C)(C)OC(=O)*; OBn = c1ccc(CO*)cc1

experiment: NCI Yeast Anticancer Drug Screen. Data for the mec2-1 strain (AID 157); details: S. cerevisiae mec2-1 strain, active compounds read high; at 50.0 µM unless noted
How it was run: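 Growth inhibition is read against vehicle-treated controls after compound exposure of the mec2-1 yeast strain, which is defective in DNA damage repair or cell cycle control.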

Row | Compound | growth inhibition
1 | Cn1c2c(c3ccccc31)CCN(CCCCN1CCN(c3ccccc3)CC1)C2=O | -17.5% (inactive)
2 | Cc1ccc(S(=O)(=O)C2OC(CO)C(O)C(O)C2O)cc1 (stereo not given) | -16.6% (inactive)
3 | CC(C)CC(NC(=O)C(Cc1ccccc1)NC(=O)C(Cc1ccccc1)NC(=O)OC(C)(C)C)C(=O)OCc1ccccc1 (stereo not drawn) (Boc-Phe-Phe-Leu-OBn; configuration not given here) | -10.3% (inactive)
4 | CC1CC(C)OC(C(Br)CBr)O1 (stereo not given) | -10.9% (inactive)
5 | CCN(CC)CC(=O)Nc1ccc2c(c1)C(=O)c1ccc(NC(=O)CN(CC)CC)cc1C2=O | 8% (inactive)
6 | CN(C)Cc1ccccc1CC1(O)CCCC1 | -2.75% (inactive)
7 | Cc1cccc(C)c1I | -8.55% (inactive)
8 | CCOCNC(=O)NCC(F)(F)C(F)(F)C(F)(F)C(F)(F)C(F)(F)C(F)(F)C(F)(F)F | -21.5% (inactive)
9 | O=C1OC(c2ccccc2)=N/C1=C\c1ccccc1 | -12.6% (inactive) and 10.6% (inactive)
10 | CS(C)=NC(=Nc1ccccc1)c1ccccc1 | 9.6% (inactive)
11 | CCOC(=O)/C(=C\c1ccccc1)c1ccccc1 | 5.5% (inactive)
12 | CCN(CC)C(=O)c1cc(OC)c(C(=O)N(CC)CC)cc1OC | -0.35% (inactive)
13 | Cc1cc2nncn2c2ccccc12 | -3.55% (inactive)
14 | CC1=NN(C(=O)Cc2ccccc2)C(=O)/C1=C\c1ccc(O)cc1 | -36.1% (inactive)
15 | c1ccc(NN=Nc2ncnc3nc[nH]c23)cc1 | 5.9% (inactive)
16 | O=C(/C=C/c1ccc(OCc2ccccc2)cc1)c1cccc([N+](=O)[O-])c1 | 6.35% (inactive)
17 | CCCCOC(=O)c1cccc(C)c1 | 4.4% (inactive)
18 | CCSC(SCC)=C1C(=O)N(c2ccccc2)N=C1C | -18.8% (inactive)
19 | O=C1OC(c2ccccc2)=N/C1=C/C=C/c1ccco1 | -5.45% (inactive)
20 | Nc1nc(N)c2ncn(Cc3ccccc3)c2n1 | -34.4% (inactive)

Row | Compound | growth inhibition
21 | Nc1ncnc(N)c1NC(=O)c1ccc2ccccc2c1 | 35.1% (inactive)
22 | COc1ccc(C2=C(Cl)c3cc(OC)c(OC)cc3C2Cl)cc1 (stereo not given) | 22.6% (inactive)
23 | O=C(c1ccccc1)C1CC1C(=O)c1ccccc1 (stereo not given) | -11.8% (inactive)
24 | CCOc1ccc(N2C(=O)/C(=C/c3ccc(N(CCC#N)CCC#N)cc3)N=C2c2cc([N+](=O)[O-])ccc2Cl)cc1 | -1.15% (inactive)
25 | N#CCc1cccc(Cl)c1Cl (tested in a mixture with another compound) | -15.3% (inactive)
26 | Nc1c(I)cc(I)c(C(=O)O)c1I | -31.9% (inactive)
27 | CC(C)(C)[Si](C)(C)OCC1OC(n2cnc3c(=O)[nH]cnc32)CC1O (stereo not given) | 6.2% (inactive)
28 | CCCCCCCCCCCCCCCCCn1nnnc1N | 11.6% (inactive)
29 | CCC1(CC)C(=O)NN(C(=O)c2ccc(Cl)cc2)C1=O | -22.9% (inactive)
30 | CCOC(=O)CSC#N | -0.85% (inactive)
31 | O=C(O)c1ccc(C(=O)NCCCN(CCCCN(CCCNC(=O)c2ccc(C(=O)O)c(O)c2O)C(=O)c2ccc(C(=O)O)c(O)c2O)C(=O)c2ccc(C(=O)O)c(O)c2O)c(O)c1O | 16.1% (inactive)
32 | CCCCCCCCCCCC[N+](C)([O-])CCCCCC[N+](C)([O-])CCCCCCCCCCCC (stereo not given) | 98.7% (active)
33 | CCOC(=O)c1[nH]c(-c2[nH]c(-c3[nH]c(-c4[nH]c(C(=O)OCC)c(C)c4C(=O)OCC)c(C(=O)OCC)c3C)c(C)c2C(=O)OCC)c(C(=O)OCC)c1C | -16% (inactive)
34 | O=c1cnn2c(n1)OC1C(O)C(CO)OC12 (stereo not given) | -2.5% (inactive)
35 | N#Cc1c(-c2ccccc2Cl)c(-c2ccccc2Cl)nn(CCO)c1=O | 7.2% (inactive)
36 | O=C(O)c1ccccc1SCCO | 18% (inactive)
37 | Cc1ccc(S(=O)(=O)N/N=C/c2ccoc2)cc1 | -8.6% (inactive)
38 | COc1ccc(NC(=O)CC/C(CC(=O)c2ccco2)=N/NC(=O)C(N)=O)cc1 | -10.4% (inactive)
39 | Cc1ncc(CN=Cc2ccc(Cl)cc2)c(N)n1 | 17% (inactive)
40 | CCSCCC#N | 4.75% (inactive)

experiment: NCI Yeast Anticancer Drug Screen. Data for the sgs1 mgt1 strain (AID 161);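 note: 0% = growth of cultures given vehicle only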; details: S. cerevisiae sgs1 mgt1 strain, active compounds read high; at 50.0 µM unless noted
How it was run: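 Yeast cells carrying a defined DNA-repair defect were exposed to test compounds. Growth inhibition was measured relative to vehicle-treated controls.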

Row | Compound | growth inhibition
41 | Cn1c2c(c3ccccc31)CCN(CCCCN1CCN(c3ccccc3)CC1)C2=O | -36% (inactive)
42 | Cc1ccc(S(=O)(=O)C2OC(CO)C(O)C(O)C2O)cc1 (stereo not given) | -5.55% (inactive)
43 | CC(C)CC(NC(=O)C(Cc1ccccc1)NC(=O)C(Cc1ccccc1)NC(=O)OC(C)(C)C)C(=O)OCc1ccccc1 (stereo not drawn) (Boc-Phe-Phe-Leu-OBn; configuration not given here) | -5.95% (inactive)
44 | CC1CC(C)OC(C(Br)CBr)O1 (stereo not given) | -4.8% (inactive)
45 | CCN(CC)CC(=O)Nc1ccc2c(c1)C(=O)c1ccc(NC(=O)CN(CC)CC)cc1C2=O | -4.5% (inactive)
46 | CN(C)Cc1ccccc1CC1(O)CCCC1 | -4.3% (inactive)
47 | Cc1cccc(C)c1I | -67.2% (inactive)
48 | CCOCNC(=O)NCC(F)(F)C(F)(F)C(F)(F)C(F)(F)C(F)(F)C(F)(F)C(F)(F)F | -4.6% (inactive)
49 | O=C1OC(c2ccccc2)=N/C1=C\c1ccccc1 | -15.5% (inactive) and 20.9% (inactive)
50 | CS(C)=NC(=Nc1ccccc1)c1ccccc1 | -12% (inactive)
51 | CCOC(=O)/C(=C\c1ccccc1)c1ccccc1 | 9.65% (inactive)
52 | CCN(CC)C(=O)c1cc(OC)c(C(=O)N(CC)CC)cc1OC | 4.15% (inactive)
53 | Cc1cc2nncn2c2ccccc12 | -2.9% (inactive)
54 | CC1=NN(C(=O)Cc2ccccc2)C(=O)/C1=C\c1ccc(O)cc1 | -47.4% (inactive)
55 | c1ccc(NN=Nc2ncnc3nc[nH]c23)cc1 | -2.2% (inactive)
56 | O=C(/C=C/c1ccc(OCc2ccccc2)cc1)c1cccc([N+](=O)[O-])c1 | -5.85% (inactive)
57 | CCCCOC(=O)c1cccc(C)c1 | -4.35% (inactive)
58 | CCSC(SCC)=C1C(=O)N(c2ccccc2)N=C1C | -4.1% (inactive)
59 | O=C1OC(c2ccccc2)=N/C1=C/C=C/c1ccco1 | -6% (inactive)
60 | Nc1nc(N)c2ncn(Cc3ccccc3)c2n1 | -9.95% (inactive)

Row | Compound | growth inhibition
61 | Nc1ncnc(N)c1NC(=O)c1ccc2ccccc2c1 | -1.55% (inactive)
62 | COc1ccc(C2=C(Cl)c3cc(OC)c(OC)cc3C2Cl)cc1 (stereo not given) | 21.2% (inactive)
63 | O=C(c1ccccc1)C1CC1C(=O)c1ccccc1 (stereo not given) | -6.1% (inactive)
64 | CCOc1ccc(N2C(=O)/C(=C/c3ccc(N(CCC#N)CCC#N)cc3)N=C2c2cc([N+](=O)[O-])ccc2Cl)cc1 | -9.8% (inactive)
65 | N#CCc1cccc(Cl)c1Cl (tested in a mixture with another compound) | 3.55% (inactive)
66 | Nc1c(I)cc(I)c(C(=O)O)c1I | -17% (inactive)
67 | CC(C)(C)[Si](C)(C)OCC1OC(n2cnc3c(=O)[nH]cnc32)CC1O (stereo not given) | 3.2% (inactive)
68 | CCCCCCCCCCCCCCCCCn1nnnc1N | -7.3% (inactive)
69 | CCC1(CC)C(=O)NN(C(=O)c2ccc(Cl)cc2)C1=O | 28.4% (inactive)
70 | CCOC(=O)CSC#N | 1.35% (inactive)
71 | O=C(O)c1ccc(C(=O)NCCCN(CCCCN(CCCNC(=O)c2ccc(C(=O)O)c(O)c2O)C(=O)c2ccc(C(=O)O)c(O)c2O)C(=O)c2ccc(C(=O)O)c(O)c2O)c(O)c1O | 20.3% (inactive)
72 | CCCCCCCCCCCC[N+](C)([O-])CCCCCC[N+](C)([O-])CCCCCCCCCCCC (stereo not given) | 97.8% (active)
73 | CCOC(=O)c1[nH]c(-c2[nH]c(-c3[nH]c(-c4[nH]c(C(=O)OCC)c(C)c4C(=O)OCC)c(C(=O)OCC)c3C)c(C)c2C(=O)OCC)c(C(=O)OCC)c1C | -21.3% (inactive)
74 | O=c1cnn2c(n1)OC1C(O)C(CO)OC12 (stereo not given) | 9.6% (inactive)
75 | N#Cc1c(-c2ccccc2Cl)c(-c2ccccc2Cl)nn(CCO)c1=O | 13.4% (inactive)
76 | O=C(O)c1ccccc1SCCO | 25.3% (inactive)
77 | Cc1ccc(S(=O)(=O)N/N=C/c2ccoc2)cc1 | -17.1% (inactive)
78 | COc1ccc(NC(=O)CC/C(CC(=O)c2ccco2)=N/NC(=O)C(N)=O)cc1 | -15.8% (inactive)
79 | Cc1ncc(CN=Cc2ccc(Cl)cc2)c(N)n1 | -9.45% (inactive)
80 | CCSCCC#N | -13% (inactive)
